# Compound activity deposited in PubChem by National Center for Advancing Translational Sciences (NCATS).
# Compounds with a hit are over-represented: about 6.5% of the library has one in this group of screens.
# FMDV inh = foot and mouth disease virus antiviral activity; 410,000 tested, 1.2% active; FMDV antiviral cell-based qHTS; Potency, µM (highest dose often 57.9 µM), for inactives: at the top dose activity change, negative = inhibition, hits mostly inhibitors; calls by dose curve; tested in HEK293T cells; note: read-out not given here; potency is the fitted concentration of half-maximal effect; nearly all actives have a fitted effect of over 45% in size
# Vaccinia mCherry = vaccinia inhibition (mCherry reporter) | Vaccinia virus mCherry reporter infection, fluorescence | Potency, µM (titrated, usually from 36.5 µM), inactives show at the top dose activity change, negative = inhibition, hits mostly inhibitors | 310,000 tested, 0.63% active | AID 720579; calls by dose curve; tested in A549 cells; note: potency is the fitted concentration of half-maximal effect; nearly all actives have a fitted effect of over 35% in size
# HCMV inh = inhibitors of human cytomegalovirus; HFF cells, HCMV-luciferase reporter, 72 h; hits give low values; activity change, negative = inhibition, % at 57.5 µM; 410,000 tested, 4.5% active; in the data active = activity change below about -60%; inconclusive = no clear call, values can overlap the other calls; inactive = above about -39%
#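 Human foreskin fibroblasts infected with luciferase-reporter HCMV at MOI 1 PFU/cell, compounds at two doses. Luciferase measured 72 h post infection; normalized to buffer-only basal and Salinomycin (10uM) controls.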
# LASV entry inh = inhibitors of Lassa virus binding or cell entry | 300,000 tested, 1.2% active | AID 540256 | Potency, µM (top dose mostly 37.9 µM), inactives show at the highest dose activity change, negative = inhibition, usual class: inhibitors | Lassa virus pseudotype entry inhibition, cell reporter; calls by dose curve; tested in HEK293 cells; note: potency is the fitted concentration of half-maximal effect; nearly all actives have a fitted effect of over 50% in size
# Vaccinia Venus = vaccinia inhibition (Venus reporter); Vaccinia virus Venus reporter expression, fluorescence; 330,000 tested, 0.46% active; Potency, µM (top dose mostly 36.5 µM), inactives show at the highest dose activity change, negative = inhibition, hits mostly inhibitors; calls by dose curve; tested in A549 cells; note: potency is the fitted concentration of half-maximal effect; nearly all actives have a fitted effect of over 30% in size
# Marburg entry inh = blocks Marburg virus binding to or entry into cells | Marburg virus pseudotyped entry inhibition, cell reporter | Potency, µM (series often up to 37.8 µM), for inactives: at the highest dose activity change, negative = inhibition, most hits filed as inhibitors | 300,000 tested, 1.8% active; calls by dose curve; tested in HEK293 cells; note: potency is the fitted concentration of half-maximal effect
# Starred values were filed as active, the others as inactive; i = inactive; ? = inconclusive; · = not tested or not shown; [ ] = another dose, or the depositor's remark. % is set by controls: 0 for no effect and ±100 for the full control effect.
SMILES,FMDV inh,Vaccinia mCherry,HCMV inh,LASV entry inh,Vaccinia Venus,Marburg entry inh
COC(=O)c1ccc2c(=O)n(C3CCCCC3)c(SCC#N)nc2c1,-6%,·,?,?,·,0.015µM*
CC(=O)[C@@]12C3[C@@H](CCN3C(=O)N[C@H]1c1ccccc1)[C@H]2c1ccccc1 (some centres not stated),·,·,·,·,·,21%[14.2 µM]
O=C(Cn1c(=O)n(CCc2ccccc2)c(=O)c2cccnc21)Nc1ccc(F)cc1,-10%,-13%,35,·,5%,-16%[46.1 µM]
COc1ccc(Cl)cc1C(=O)Nc1ccc(NC(C)=O)cc1,8%,-20%,·,-20%,-13%,2%[46.1 µM]
O=C1CSC(=S)N1c1cccc(Br)c1,?,14%,-77*,?,9%,?
CC(Nc1oc(-c2ccccc2)nc1C(C)(C)C)c1ccccc1 (configuration not stated),·,·,·,?,·,-5%[14.2 µM]
CC1CCCN(C(=O)N2c3ccccc3Sc3ccccc32)C1 (configuration not stated),-30%,·,-68*,?,·,?
O=C(COc1ccc(/C=N/NC(=O)CSCc2ccc([N+](=O)[O-])cc2)cc1)NCc1ccco1,?,-2%,12,?,-25%,11µM*
CCN(CC)S(=O)(=O)c1ccc(N/N=C(\C)c2ccncc2)nc1,-1%,-9%,13,2%[46.1 µM],8%,?
Cc1[nH]c2ccc(C(=O)OCC(=O)NC3(C#N)CCCCC3)cc2c1C,?,-27%,-13,6.3µM*,?,?
Cc1ccccc1C(=O)/C(C#N)=N/Nc1c(C)n(C)n(-c2ccccc2)c1=O,-32%,?,-88*,?,?,?
CCNC(=S)N1CCNC(=O)C1CC(=O)OC (configuration not stated),?,-10%,-72*,11%[46.1 µM],-19%,6%[46.1 µM]
COc1ccc(Cl)cc1C(=O)C1CCCN(Cc2cnc(C)s2)C1 (configuration not stated),-14%,-11%,-21,11µM*,-17%,3%[46.1 µM]
COc1ccccc1C1NC(c2ccc3c(c2)OCO3)=CC(c2cc(Br)ccc2O)N1 (configuration not stated),·,29%,·,·,9%,·
COc1cccc(/C=C/C(=O)c2ccc[nH]2)c1,29%,?,-87*,?,?,-21%
CCOC(=O)N1CCc2c(sc3c2c(=O)n(-c2ccc(CC)cc2)c(=O)n3CC(=O)Nc2ccc(C)cc2)C1,-2%,-14%,?,-22%[46.1 µM],-21%,-5%[46.1 µM]
COCCOC(=O)c1[nH]c2c(c1C)C(=O)CC(c1cc(OC)ccc1OC)C2 (configuration not stated),-9%,-19%,4,·,-25%,·
Fc1ccc(-c2noc3ncnc(NCC4CCN(Cc5ccc(Cl)cc5)CC4)c23)cc1,-1%,-21%,-65*,?,-16%,·
CC(C)CCN1C(Nc2ccccc2)=NC[C@@H]1Cc1ccccc1,-6%,-10%,-13,·,-16%,·
COc1cc(-c2c(-c3ccc4c(c3)OCO4)noc2-c2ccsc2)cc(OC)c1OC,·,-10%,·,·,-4%,·
Cc1ccc(S(=O)(=O)N2CCCCC2)cc1NC(=O)Cn1ncc(Cl)c(Cl)c1=O,20µM*,·,-97*,·,·,·
O=S(=O)(c1ccc(-c2csc(-c3cccnc3)n2)cc1)N1CCCC1,-4%,·,?,24%,·,1%
COc1ccc(CCNC(=O)c2ccc(CS(=O)(=O)Cc3ccc(C)cc3)o2)cc1OC,-11%,i,?,·,-22%,·
Cc1cc(C)nc(NC(=NCCc2c[nH]c3ccccc23)NC(=O)c2ccco2)n1,?,?,-18,?,?,11µM*
CC(C)(C)CC(=O)Nc1nnc(C(F)(F)F)s1,-8%,-15%,-19,2%,-10%,16%
Cc1cc(OCCCSc2nc(-c3ccc(C(C)(C)C)cc3)nc3cc(=O)[nH]n23)ccc1Cl,-16%,-5%[7.34 µM],-64*,-8%[46.1 µM],-14%[7.34 µM],·
O=C(CCC(=O)Nc1ccc(Br)cc1)N/N=C/c1ccccc1O,24%,5.6µM*,-66*,?,?,?
CCn1c(NCc2ccccc2NS(=O)(=O)c2ccc(C)cc2)nc2ccccc21,-1%,?,35,?,?,21µM*
